# From the supplement of paper PMC8728848
# This is one part of a sample in which the strongest signals are shown more often than they occur.
# B1: MXA PilAct-eGFP (Myxococcus xanthus), Q59589 (protein)
# chain: MRVSRFNPRNRGFTLIELMIVVAIIGILAAIAIPNFIKFQARSKQSEAKTNLKALYTAQKSFFSEKDRYSDFANEIGFAPERGNRYGYRVSAAAGDCEVRNAADLPVPAAGVPCISNDSFRFGANSAIDDPTPVVARFVPQGAAGWNTTLGVQPTIADCPNCNFFAGARGNADNEATFDDWVIAGFEGSGQVGPCSEAGNVASGTPYNTRNDVACDGAAQ
# How the values were obtained:
# Experiment in all cases: glycan array binding signal (z-score within array); higher = stronger binding
# Conditions in all cases: glycan notation: IUPAC condensed, linker removed
# [1] = biological target: Fuc(a1-2)Gal(b1-3)GalNAc(a1-3)[Fuc(a1-2)]Gal(b1-4)Glc
# Summary of the method: (§1)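 The binding signal is a Z-score computed within each array and averaged over linkers. Arrays of the same protein sequence at different concentrations or buffers were also averaged together. Data originate from 3228 arrays in the Consortium for Functional Glycomics database, kept only where the protein sequence was available.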
# [2] = biological target: Fuc(a1-2)Gal(b1-3)GlcNAc(b1-3)GalNAc
# Summary of the method: as §1
# [3] = biological target: Fuc(a1-2)Gal(b1-3)GlcNAc(b1-3)[Neu5Ac(a2-6)Gal(b1-4)GlcNAc(b1-6)]Gal(b1-4)Glc
# Summary of the method: as §1
# [4] = biological target: Fuc(a1-2)Gal(b1-4)GlcNAc(b1-3)Gal(b1-4)GlcNAc
# Summary of the method: as §1
# [5] = biological target: Fuc(a1-2)Gal(b1-4)GlcNAc(b1-3)Gal(b1-4)GlcNAc(b1-3)Gal(b1-4)GlcNAc
# Summary of the method: as §1
# [6] = biological target: Fuc(a1-2)Gal(b1-4)[Fuc(a1-3)]GlcNAc(b1-2)Man(a1-3)[Fuc(a1-2)Gal(b1-4)[Fuc(a1-3)]GlcNAc(b1-2)Man(a1-6)]Man(b1-4)GlcNAc(b1-4)[Fuc(a1-6)]GlcNAc
# Summary of the method: as §1
# [7] = biological target: Fuc(a1-2)Gal(b1-4)[Fuc(a1-3)]GlcNAc(b1-3)Gal(b1-4)[Fuc(a1-3)]GlcNAc(b1-3)Gal(b1-4)[Fuc(a1-3)]GlcNAc
# Summary of the method: as §1
# [8] = biological target: Fuc(a1-2)Gal3S(b1-4)GlcNAc
# Summary of the method: as §1
# [9] = biological target: Fuc(a1-2)[Gal(a1-3)]Gal(b1-4)GlcNAc
# Summary of the method: as §1
# [10] = biological target: Fuc(a1-2)[Gal(a1-3)]Gal(b1-4)GlcNAc(b1-2)Man
# Summary of the method: as §1
# [11] = biological target: Fuc(a1-2)[GalNAc(a1-3)]Gal(b1-4)GlcNAc(b1-2)Man(a1-3)[Fuc(a1-2)[GalNAc(a1-3)]Gal(b1-4)GlcNAc(b1-2)Man(a1-6)]Man(b1-4)GlcNAc(b1-4)GlcNAc
# Summary of the method: as §1
# [12] = biological target: Fuc(a1-2)[GalNAc(a1-3)]Gal(b1-4)GlcNAc(b1-3)Gal(b1-4)GlcNAc
# Summary of the method: as §1
# [13] = biological target: Fuc(a1-2)[GalNAc(a1-3)]Gal(b1-4)GlcNAc(b1-6)GalNAc
# Summary of the method: as §1
# [14] = biological target: Fuc(a1-3)[Gal(b1-4)]GlcNAc(b1-6)[Gal(b1-3)GlcNAc(b1-3)]Gal(b1-4)Glc
# Summary of the method: as §1
# [15] = biological target: Fuc(a1-3)[GalNAc(b1-4)]GlcNAc
# Summary of the method: as §1
# [16] = biological target: Gal(a1-3)Gal(b1-3)GlcNAc
# Summary of the method: as §1
# [17] = biological target: Gal(b1-3)GlcNAc(b1-2)Man(a1-3)[GlcNAc(b1-4)][Gal(b1-3)GlcNAc(b1-2)Man(a1-6)]Man(b1-4)GlcNAc(b1-4)GlcNAc
# Summary of the method: as §1
# [18] = biological target: Gal(b1-3)GlcNAc(b1-3)Gal(b1-4)GlcNAc(b1-2)[Gal(b1-3)GlcNAc(b1-3)Gal(b1-4)GlcNAc(b1-6)]Man(a1-6)[Gal(b1-3)GlcNAc(b1-3)Gal(b1-4)GlcNAc(b1-2)Man(a1-3)]Man(b1-4)GlcNAc(b1-4)[Fuc(a1-6)]GlcNAc
# Summary of the method: as §1
# [19] = biological target: Gal(b1-3)GlcNAc(b1-3)Gal(b1-4)GlcNAc(b1-3)Gal(b1-4)GlcNAc(b1-2)[Gal(b1-3)GlcNAc(b1-3)Gal(b1-4)GlcNAc(b1-3)Gal(b1-4)GlcNAc(b1-6)]Man(a1-6)[Gal(b1-3)GlcNAc(b1-3)Gal(b1-4)GlcNAc(b1-3)Gal(b1-4)GlcNAc(b1-2)Man(a1-3)]Man(b1-4)GlcNAc(b1-4)[Fuc(a1-6)]GlcNAc
# Summary of the method: as §1
# [20] = biological target: Gal(b1-3)[Fuc(a1-4)]GlcNAc(b1-3)Gal(b1-3)[Fuc(a1-4)]GlcNAc
# Summary of the method: as §1
# [21] = biological target: Gal(b1-4)Glc
# Summary of the method: as §1
# [22] = biological target: Gal(b1-4)GlcNAc(b1-3)Gal(b1-4)GlcNAc(b1-2)[Gal(b1-4)GlcNAc(b1-3)Gal(b1-4)GlcNAc(b1-6)]Man(a1-6)[Gal(b1-4)GlcNAc(b1-3)Gal(b1-4)GlcNAc(b1-2)Man(a1-3)]Man(b1-4)GlcNAc(b1-4)GlcNAc
# Summary of the method: as §1
# [23] = biological target: Gal(b1-4)GlcNAc(b1-3)Gal(b1-4)GlcNAc(b1-3)Gal(b1-4)GlcNAc(b1-3)Gal(b1-4)GlcNAc(b1-2)[Gal(b1-4)GlcNAc(b1-3)Gal(b1-4)GlcNAc(b1-3)Gal(b1-4)GlcNAc(b1-3)Gal(b1-4)GlcNAc(b1-6)]Man(a1-6)[Gal(b1-4)GlcNAc(b1-3)Gal(b1-4)GlcNAc(b1-3)Gal(b1-4)GlcNAc(b1-3)Gal(b1-4)GlcNAc(b1-2)Man(a1-3)]Man(b1-4)GlcNAc(b1-4)[Fuc(a1-6)]GlcNAc
# Summary of the method: as §1
# [24] = biological target: Gal(b1-4)GlcNAc(b1-6)Gal(b1-4)GlcNAc
# Summary of the method: as §1
# [25] = biological target: Gal(b1-4)GlcNAc6P
# Summary of the method: as §1
# [26] = biological target: Gal3S(b1-4)GlcNAc
# Summary of the method: as §1
binder,measurement,setting,value
B1,glycan array binding signal (z-score),[1],0.469
same,glycan array binding signal (z-score),[2],-0.348
same,glycan array binding signal (z-score),[3],-0.4
same,glycan array binding signal (z-score),[4],0.643
same,glycan array binding signal (z-score),[5],2.63
same,glycan array binding signal (z-score),[6],-0.459
same,glycan array binding signal (z-score),[7],-0.292
same,glycan array binding signal (z-score),[8],-0.55
same,glycan array binding signal (z-score),[9],0.335
same,glycan array binding signal (z-score),[10],-0.112
same,glycan array binding signal (z-score),[11],3.39
same,glycan array binding signal (z-score),[12],-0.546
same,glycan array binding signal (z-score),[13],0.269
same,glycan array binding signal (z-score),[14],-0.768
same,glycan array binding signal (z-score),[15],-1.22
same,glycan array binding signal (z-score),[16],-1.1
same,glycan array binding signal (z-score),[17],0.003
same,glycan array binding signal (z-score),[18],6.11
same,glycan array binding signal (z-score),[19],4.94
same,glycan array binding signal (z-score),[20],-2.03
same,glycan array binding signal (z-score),[21],-1.09
same,glycan array binding signal (z-score),[22],-0.993
same,glycan array binding signal (z-score),[23],3.46
same,glycan array binding signal (z-score),[24],0.221
same,glycan array binding signal (z-score),[25],0.348
same,glycan array binding signal (z-score),[26],-0.174
